Reference: PubChem BioAssay
Several values for one entry are separate records, joined by “and”; a condition that tells them apart may be missing. Equal values may be shown once.

Test: BT084 cell growth, single and combined drugs, ICGC_MB145, cisplatin and BGB IC40 combos (AID 1671461);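 further: cells exposed to drugs for 96 hours; 0% = vehicle DMSO and 100% = high DMSO full killing control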
Conditions: BT084 medulloblastoma cells, drug combinations, cisplatin combination, at 0.5 µM, stronger effect = higher value

Which inhibition does the source give for `Cc1c(N)nc(C(CC(N)=O)NCC(N)C(N)=O)nc1C(=O)NC(C(=O)NC(C)C(O)C(C)C(=O)NC(C(=O)NCCc1nc(-c2nc(C(=O)NCCC[S+](C)C)cs2)cs1)C(C)O)C(O[C@@H]1O[C@@H](CO)[C@@H](O)[C@H](O)[C@@H]1O[C@H]1O[C@H](CO)[C@@H](O)[C@H](OC(N)=O)[C@@H]1O)c1cnc[nH]1` (stereo partly drawn) here?
Its inhibition is -3.29% and -12.5%.

For `O=c1[nH]c(=O)n(C2OC(CO)C(O)C2O)cc1F` (stereo not drawn), which inhibition is on record?
Its inhibition is -18.4%.

With `O=P(O)(NCCCl)NCCCl` as the compound, how does the inhibition read?
Its inhibition is 2.29%.

Which inhibition does the source give for `CC1(C)C(C(=O)Nc2ccc(S(=O)(=O)c3ccc(NC(=O)C4C(C)(C)C4(C)C)cc3)cc2)C1(C)C` here?
Its inhibition is -4.81%.

With `CCC1(O)C(=O)OCc2c1cc1n(c2=O)Cc2cc3ccccc3nc2-1` (stereo not drawn) as the compound, how does the inhibition read?
The inhibition was 23.6% and 35.1%.

Which inhibition does the source give for `NC(Cc1ccc(N(CCCl)CCCl)cc1)C(=O)O` (stereo not drawn) here?
Its inhibition is 5.86%.

With `COc1cc([C@@H]2c3cc4c(cc3[C@H](O)[C@H]3COC(=O)[C@H]23)OCO4)cc(OC)c1O` as the compound, how does the inhibition read?
Its inhibition is -0.605% and 4.61%.

With `COc1cc(C2c3cc4c(cc3C(O)C3COC(=O)C23)OCO4)cc(OC)c1OC` (stereo not drawn) as the compound, how does the inhibition read?
Its inhibition is 43.7%.
